IL1B secr inh: inhibitors of inflammasome signaling (IL-1 beta secretion) | AID 743279 | 4.7% of 360,000 active | THP-1 LPS/ATP IL-1B secretion, AlphaLISA, 16 h; stronger effect = lower value | activity change, % at 57.5 µM; in the data active = activity change below about -50%; inconclusive = mostly about -30% to -49%
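Secreted IL-1B measured by AlphaLISA bead assay after 16 h compound exposure of THP-1 cells; compounds (final up to 57.5 uM) added 1 h before LPS (250 ng/mL) and ATP (1.25 mM) stimulation; lower signal means less secretion.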
ELG1 DNA repair: blocks ELG1-dependent DNA repair in HEK293T cells | HEK293T ELG1-luciferase reporter, luminescence, 16 h; DNA damage induced by 5-fluorouridine | 2.3% of 330,000 active | AID 504467 | Potency, µM (titrated, usually from 46.1 µM), without a hit: top-dose activity change, negative = inhibition, actives largely listed as inhibitors; note: potency is the fitted concentration of half-maximal effect; nearly all actives have a fitted effect of over 55% in size
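Reporter activity after DNA damage by 5-fluorouridine is monitored. Compound-treated cells incubate 16 hr at 37 °C, then ONE-Glo is added for 30 min before luminescence reading.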
DT40 TDP1 no CPT: qHTS for Inhibitors of human tyrosyl-DNA phosphodiesterase 1 (TDP1): qHTS in cells in absence of CPT | DT40 Tdp1-/- hTDP1 cells, no CPT, ATP luminescence, 48 h | Potency, µM (top dose mostly 46.2 µM), inactives show at the highest dose activity change, negative = growth inhibition, actives largely listed as inhibitors | 15% of 420,000 active | AID 686978, 2013; note: potency is the fitted concentration of half-maximal effect; nearly all actives have a fitted effect of over 55% in size
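Seeded 400 DT40-hTDP1 cells/well (vehicle DMSO, no 20 nM CPT); pinned compounds; ≥48 hr at 37 °C; CellTiter-Glo luminescence as viability measure.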
HT1080-NT tox: kills 2HG-producing HT-1080-NT fibrosarcoma cells | HT-1080-NT fibrosarcoma viability, CellTiter-Glo ATP luminescence, 48 h | Potency, µM (titrated, usually from 46.1 µM), without a hit: at the top dose activity, negative = less viability, usual class: cytotoxic | 1.6% of 360,000 active | AID 686970;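 note: NT is the 2HG producing partner of a matched IDH1 knockdown line; potency is the fitted concentration of half-maximal effect; 0% = DMSO-treated cells and -100% = media-only wells without cells; nearly all actives have a fitted effect of over 55% in size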
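HT-1080-NT fibrosarcoma cells (2HG-overproducing), 750 cells/well in RPMI with 5% FBS, dosed after 2 h and incubated 48 h at 37C. CellTiter-Glo luminescence normalized to DMSO and no-cell wells; concentration-response curves fitted and classed.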
DT40 TDP1 CPT: DT40-hTDP1 cell growth loss with CPT; chicken DT40 Tdp1-/-;hTDP1 cells + 20 nM CPT, ATP luminescence, 48 h; Potency, µM (titrated, usually from 46.2 µM), for the others: at the top dose activity change, negative = growth inhibition, most hits filed as inhibitors; 12% of 420,000 active; AID 686979; note: potency is the fitted concentration of half-maximal effect; nearly all actives have a fitted effect of over 55% in size
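Cell growth measured by CellTiter-Glo luminescence after a minimum 48 h, 37 C compound exposure with 20 nM CPT in Tdp1-knockout DT40 cells stably expressing hTDP1, seeded 400/well; qHTS titration format.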
HT1080 IDH1KD tx: HT-1080 IDH1 knockdown cell toxicity (counter line); AID 686971; Potency, µM (doses to about 46.1 µM), for the others: top-dose activity, negative = toxicity, hits mostly cytotoxic; 2% of 360,000 active; HT-1080 IDH1 knockdown viability, ATP luminescence, 48 h;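 note: potency is the fitted concentration of half-maximal effect; 0% = DMSO wells and -100% = cell-free medium wells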
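HT-1080-IDH1KD cells (IDH1 knocked down), 750/well in RPMI with 5% FBS, treated with compound 48 h at 37 degrees C. Viability by CellTiter-Glo luminescence, normalised to DMSO and no-cell wells; concentration-response curves classed.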
Starred values were filed as active, the others as inactive; ? = inconclusive; / = not tested or not shown; [ ] = remark or other dose. Most compounds without a hit are left out; they make up all but 19% or so of the library. Unless noted, calls come from the whole dose curve; as a rule, active = well fitted curve in the direction sought with a large enough effect; inconclusive = small, poorly fitted or top-dose-only effect, or another doubt; inactive = no such curve, though single readings can be large; an effect the other way counts as inactive or inconclusive. Unless noted, % is set by controls: 0 for no effect and ±100 for the full control effect.

SMILES	IL1B secr inh	ELG1 DNA repair	DT40 TDP1 no CPT	HT1080-NT tox	DT40 TDP1 CPT	HT1080 IDH1KD tx
CSc1cccc(NC(=S)N(Cc2ccccc2)Cc2cccnc2)c1	?	?	?	-6%	-19%	0%
Cc1noc(C)c1-c1ccc2ncnc(NC3CC3)c2c1	/	/	21µM*	/	?	/
CC(=O)Nc1scc(-c2ccccc2)[n+]1-c1ccc(C)cc1	-20	-24%	13µM*	1%	15µM*	-9%
COc1ccc(NC(=O)CSc2nnc(-c3cccs3)n2-c2ccccc2)cc1	8	?	-15%	23µM*	-5%	?
Cc1ccsc1/C=C1\SC(N2CC(C)OC(C)C2)=NC1=O (stereo unspecified)	0	?	15µM*	-1%	?	-1%
Cc1noc(C)c1CN(C(=S)NC1CC2CCC1C2)c1ccccc1 (stereo unspecified)	?	?	23µM*	-3%	?	-21%
CCNc1nc(NCC)n2c(SC(C(=O)Nc3cc(C)ccc3C)c3ccccc3)nnc2n1 (stereo unspecified)	?	?	12µM*	-23%	?	?
O=C(CCc1ccccc1)N1CCN(c2ccccn2)CC1	-3	-1%	-19%	7%	-24%	8%
CCCN(CCC)CCCNC(=O)c1cc2c(=O)[nH]c3ccccc3c2s1	-73*	12%	-6%	-29%	35%	-15%
O=C(Nc1ccc(S(=O)(=O)Nc2cnc3ccccc3n2)cc1)c1ccccc1Br	46	0%	-4%	-20%	5%	-3%
N#Cc1ccc(C(=O)N2CCCCC2c2cc(C(=O)NCc3ccccc3)no2)cc1 (stereo unspecified)	8	/	1%	-2%	-4%	13%
COc1ccc(-c2nnc(SCC(=O)NCCc3ccc(OC)c(OC)c3)nc2-c2ccc(OC)cc2)cc1	/	/	18µM*	/	18µM*	/
CC(OC(=O)CCNS(=O)(=O)c1cccs1)C(=O)Nc1ccc(S(N)(=O)=O)cc1 (stereo unspecified)	2	13%	-2%	6%	-8%	6%
CCOC(=O)c1c(S(=O)(=O)N2CCCC(C(=O)N(C)Cc3ccccc3)C2)c(C)n(C)c1C (stereo unspecified)	/	/	?	/	12µM*	/
CC(=O)c1ccc(S(=O)(=O)N2CCN(c3nc(-c4ccccc4)nc4ccccc34)CC2)cc1	/	/	?	/	-17%	/
Cc1ccc2c(CN3CCN(Cc4ccccc4)CC3)cc(=O)oc2c1	2	?	-17%	3%	-25%	6%
CC1(c2nc3ccccc3cc2C#N)OCCO1	18	/	?	11%	-5%	1%
COC(=O)N/N=C(/c1ccccc1)C1CCCCC1	/	-1%	/	/	/	/
CCN(CC)S(=O)(=O)c1ccc2c(c1)N(CC(=O)N1CCC(C(N)=O)CC1)C(=O)CO2	15	19%	3%	16%	21%	9%
CCOc1ccc(NC(=O)CN(C)S(=O)(=O)c2ccc3c(c2)c(=O)n(C)c(=O)n3C)cc1	/	/	-8%	/	3%	/
CC(=O)c1ccc(OCCCC(=O)Nc2nnc(C3CC3)s2)cc1	23	8%	-1%	1%	1%	18%
COc1ccc(NC(=O)CNc2cccc(C#N)c2)cc1Cl	?	11%	0%	0%	-7%	-4%
CC1(C(=O)NS(=O)(=O)c2cccc(Cl)c2)CCN1C(=O)C/C=C/c1ccccc1 (stereo unspecified)	2	/	-9%	?	-14%	?
O=C(Nc1ccc(Cc2ccncc2)cc1)c1cccs1	-75*	10%	1%	-1%	?	-12%
COc1cc(/C=C/C(=O)c2ccc(F)cc2)cc(OC)c1OC	-74*	?	16µM*	23µM*	?	18µM*
SMILES	IL1B secr inh	ELG1 DNA repair	DT40 TDP1 no CPT	HT1080-NT tox	DT40 TDP1 CPT	HT1080 IDH1KD tx
O=C(O)c1cccc(NC(=O)c2cn(-c3ccccc3)nc2-c2cc3ccccc3o2)c1	-7	29%	?	-1%	?	1%
O=c1c2ccccc2c2c(O)nc(-c3ccccc3)n2n1Cc1ccccc1	1	8%	-7%	2%	-10%	1%
Cc1cc(S(=O)(=O)Nc2nc(CN3CCOCC3)nc3sc4c(c23)CCC4)cc(C)c1C	9	17%	-7%	-7%	-10%	-6%
NC(=O)CCS(=O)(=O)CCN1CCCCC1	-4	0%	-3%	12%	11%	9%
Cc1ccc(-n2nc(C(=O)NCc3ccc(F)cc3Cl)c3c4ccccc4n(C)c3c2=O)cc1	/	/	?	/	-14%	/
CCOC(=O)/C(C#N)=C/c1cc2cc(C)c(C)cc2nc1Cl	-24	?	?	-11%	?	1%
Cc1ccccc1NC(=O)CSc1nc(COc2ccccc2)nc2ccccc12	-24	26µM*	-30%	0%	?	-26%
Cc1cc(N2CCCCC2)n2ncc(-c3ccc(Cl)cc3)c2n1	6	?	?	-7%	13µM*	-18%
CCn1c(C)nc2cc(S(N)(=O)=O)ccc21	18	13%	23µM*	-13%	?	-11%
Cc1ccc(CCNC(=O)c2cc3ccccn3n2)cc1	/	/	-27%	/	-29%	/
CCOc1ccc2[nH]c(=O)c(C(c3nnnn3CC3CCCO3)N3CCc4ccccc4C3)cc2c1 (stereo unspecified)	-24	-30%	23µM*	-3%	16µM*	9%
CCCn1c(SCC(=O)N2CCc3ccccc3C2)nc2c1c(=O)n(C)c(=O)n2C	22	-18%	?	4%	?	1%
Nc1ccc(Oc2cc(N)cc(Oc3ccccc3)c2)cc1	?	?	-24%	-14%	-9%	-24%
CC(OC(=O)c1ccc2c(c1)OCO2)C(=O)NC1CCCCC1 (stereo unspecified)	0	/	?	-5%	?	-2%
CCN(CC(=O)Nc1c(F)cccc1F)C(=O)c1cccc(S(=O)(=O)N2CCc3ccccc3C2)c1	-1	-11%	?	-6%	?	-11%
COc1cc(-c2cc(N)n(S(=O)(=O)c3ccc(F)cc3)n2)cc(OC)c1OC	0	-23%	18µM*	-26%	16µM*	-20%
Cc1ncccc1C(=O)N1CCCC(CCC(=O)N2CCN(c3ccccn3)CC2)C1 (stereo unspecified)	21	13%	-4%	5%	-13%	6%
Cc1ccc(-c2nnc(N3CCN(C(=O)CSc4ncn[nH]4)CC3)c3ccccc23)cc1	?	0%	?	-1%	16µM*	?
Cc1ccc(C)c(NC(=O)CN(C)C(=O)c2cccc(S(=O)(=O)N3CCN(Cc4ccccc4)CC3)c2)c1	-5	?	12µM*	21µM*	18µM*	?
CN(C)CCCN(C(=O)c1ccco1)c1nc2c(F)cc(F)cc2s1	-25	15%	21µM*	-29%	?	-18%

Assay outcomes from PubChem.
